Measurements published in PubChem BioAssay.
The source made the active and inactive calls. Unless noted, how the calls were made is not given here.

Columns and labels:
[1] = compound effects on lung adenocarcinoma cell viability – A549, calcein-AM fluorescence, 48 h, basal, profiling panel (AID 1162); settings: higher = more signal; further: test concentration not given here
[2] = compound effects on differentiated 3T3-L1 adipocyte viability – cell-based, 3T3-L1 adipocytes, calcein-AM fluorescence, 48 h, basal, profiling panel (AID 1163); settings: 3T3-L1 adipocytes viability, higher = more signal; further: test concentration not given here
[3] = compound effects on hepatocellular carcinoma cell viability – HepG2, calcein-AM fluorescence, 48 h, basal, profiling panel (AID 1164); settings: higher = more signal; further: test concentration not given here
[4] = compound effects on multiple myeloma cell viability – MM1S, calcein-AM fluorescence, 48 h, basal, profiling panel (AID 1165); settings: higher = more signal;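 further: viability of MM1S multiple myeloma cells under basal unstimulated conditions; test concentration not given here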
[5] = calcein-AM signal in unstimulated myeloma cells – cell-based, calcein-AM fluorescence, 48 h, PK04 Diversity Set, profiling panel (AID 1166); settings: RPMI8226 myeloma viability, higher = more signal;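 further: cells grown under basal conditions without added stimulus; test concentration not given here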
[6] = JC-1 mitochondrial signal, unstimulated HepG2 cells – cell-based, JC-1 fluorescence, 24 h, 100 nL compound, profiling panel (AID 1167); settings: HepG2 mitochondrial potential, higher = more signal; further: test concentration not given here
[7] = JC-1 mitochondrial signal, unstimulated adipocytes – cell-based, JC-1 fluorescence, 3T3-L1 adipocytes, 24 h, 100 nL compound, profiling panel (AID 1168); settings: JC-1 mitochondrial fluorescence, higher = more signal, called active from +8 up or from −8 down; further: test concentration not given here
[8] = JC-1 mitochondrial signal, unstimulated myeloma cells – cell-based, JC-1 fluorescence, RPMI8226, 24 h, 100 nL compound, profiling panel (AID 1169); settings: JC-1 mitochondrial potential fluorescence, higher = more signal; further: test concentration not given here
[9] = JC-1 mitochondrial signal, unstimulated MM1S myeloma – cell-based, JC-1 fluorescence, 24 h, 100 nL compound, profiling panel (AID 1170); settings: MM1S mitochondrial potential, higher = more signal; further: test concentration not given here
[10] = resazurin metabolic signal in A549 cells – cell-based, resazurin fluorescence, 24 h, PK04 Diversity Set, profiling panel (AID 1171); settings: A549 viability, higher = more signal, called active from +8 up or from −8 down; further: test concentration not given here
[11] = resazurin metabolic signal in HepG2 cells – cell-based, resazurin fluorescence, 24 h, PK04 Diversity Set, profiling panel (AID 1172); settings: HepG2 viability, higher = more signal; further: test concentration not given here
[12] = budding yeast growth changes without added modifier – OD600, strain BY4716, 24 h, basal condition, primary screen (AID 1173); settings: S. cerevisiae BY4716 growth, OD600, 24 h; higher = more signal, called active from +8 up or from −8 down
[13] = viability profiling in MM1S myeloma cells – cell-based, resazurin fluorescence, basal, 24 h, PK04 Diversity Set, profiling panel (AID 1174); settings: higher = more signal, called active from +8 up or from −8 down; further: test concentration not given here
[14] = target: Dihydroorotate dehydrogenase (quinone), mitochondrial (Plasmodium falciparum (isolate 3D7)) (UniProt Q08210); experiment: inhibition of P. falciparum DHODH – biochemical, C-terminal His tag, absorbance 600 nm, primary screen (AID 1175); settings: PfDHODH enzyme, DCIP absorbance 600 nm; higher = more signal, called active from +8 up or from −8 down;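 further: recombinant parasite enzyme with a five histidine tag at its C terminus; test concentration not given here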
[15] = inhibition of PAO1 biofilm formation – strain PAO1, LB-PBS medium, absorbance 600 nm, primary screen (AID 1176); further: test concentration not given here; settings: P. aeruginosa PAO1 growth/biofilm, A600, 12 h; higher = more signal
[16] = growth modulation of vineyard yeast isolate – strain RM11-1a, OD600, basal, 24 h, primary screen (AID 1177);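 further: cultures grown under basal conditions with no added stressor; test concentration not given here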; settings: S. cerevisiae RM11-1a growth, OD600, 24 h; higher = more signal, called active from +8 up or from −8 down
[17] = growth of efflux-deficient E. coli DRC39 – strain DRC39, OD650, 24 h, E. coli filamentation inducers, primary screen (AID 1178);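 further: growth measured as culture turbidity by optical density at 650 nm; test concentration not given here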; settings: E. coli DRC39 acrAB, higher = more signal, called active from +8 up or from −8 down
[18] = growth of efflux-deficient E. coli DRC39 – strain DRC39, OD650, 48 h, E. coli filamentation inducers, primary screen (AID 1179);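 further: screen aims at cell division blockers that make cells filament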; settings: E. coli DRC39 delta-acrAB growth, higher = more signal, called active from +8 up or from −8 down
[19] = viability profiling in RPMI8226 myeloma cells – cell-based, resazurin fluorescence, basal, 24 h, PK04 Diversity Set, profiling panel (AID 1180); settings: higher = more signal;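 further: RPMI8826 multiple myeloma cell line at 5000 cells per well; test concentration not given here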
[20] = target: E3 ubiquitin-protein ligase XIAP (Homo sapiens) (UniProt P98170); experiment: small molecules binding XIAP protein – biophysical, small-molecule microarray, fluorescence 635 nm, primary screen (AID 1181); settings: higher = more signal;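 further: score merges 667 nm emission and signal to noise over triplicate slides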
E3 ubiquitin-protein ligase XIAP (Homo sapiens), sequence (P98170 whole entry, looked up): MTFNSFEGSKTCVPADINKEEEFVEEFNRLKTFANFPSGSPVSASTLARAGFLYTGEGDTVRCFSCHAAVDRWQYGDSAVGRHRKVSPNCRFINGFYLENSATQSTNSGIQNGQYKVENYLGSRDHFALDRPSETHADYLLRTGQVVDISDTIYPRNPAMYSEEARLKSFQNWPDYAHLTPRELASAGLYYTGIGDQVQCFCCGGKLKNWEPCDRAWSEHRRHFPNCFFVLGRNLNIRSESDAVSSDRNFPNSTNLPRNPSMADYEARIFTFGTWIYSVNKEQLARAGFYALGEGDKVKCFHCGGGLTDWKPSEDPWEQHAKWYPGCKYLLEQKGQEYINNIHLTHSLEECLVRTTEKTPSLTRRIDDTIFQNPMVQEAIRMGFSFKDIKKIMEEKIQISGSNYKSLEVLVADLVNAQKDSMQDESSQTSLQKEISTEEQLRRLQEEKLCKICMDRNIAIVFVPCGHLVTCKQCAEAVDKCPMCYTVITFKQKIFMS

Dihydroorotate dehydrogenase (quinone), mitochondrial (Plasmodium falciparum (isolate 3D7)), sequence (Q08210 whole entry, looked up): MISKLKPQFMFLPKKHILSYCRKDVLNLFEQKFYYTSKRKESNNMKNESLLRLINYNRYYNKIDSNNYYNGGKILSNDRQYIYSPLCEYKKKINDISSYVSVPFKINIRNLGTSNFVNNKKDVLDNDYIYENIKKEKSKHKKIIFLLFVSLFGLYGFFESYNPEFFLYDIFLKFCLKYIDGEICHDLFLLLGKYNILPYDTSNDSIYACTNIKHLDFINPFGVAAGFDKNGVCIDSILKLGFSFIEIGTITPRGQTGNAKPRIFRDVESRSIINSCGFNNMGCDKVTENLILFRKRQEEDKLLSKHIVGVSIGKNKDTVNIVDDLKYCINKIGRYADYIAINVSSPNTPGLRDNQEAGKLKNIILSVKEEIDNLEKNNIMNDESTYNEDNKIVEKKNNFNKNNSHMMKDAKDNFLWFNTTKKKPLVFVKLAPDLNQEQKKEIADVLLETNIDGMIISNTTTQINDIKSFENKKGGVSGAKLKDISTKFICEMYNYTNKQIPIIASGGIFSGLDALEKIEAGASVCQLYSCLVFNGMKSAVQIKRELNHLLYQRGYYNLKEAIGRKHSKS

| Structure (SMILES) | z-score [1] | z-score [2] | z-score [3] | z-score [4] | z-score [5] | z-score [6] | z-score [7] | z-score [8] | z-score [9] | z-score [10] | z-score [11] | z-score [12] | z-score [13] | composite z-score [14] | z-score [15] | z-score [16] | z-score [17] | z-score [18] | z-score [19] | composite z-score [20] |
| --- | --- | --- | --- | --- | --- | --- | --- | --- | --- | --- | --- | --- | --- | --- | --- | --- | --- | --- | --- | --- |
| [N-]=[N+]=NCc1ccccc1[C@@H]1OC(c2ccc(OCCCO)cc2)=N[C@]1(Cc1ccccc1)C(=O)NCc1ccccc1 | 0.53 | 0.592 | 0.293 | -0.856 | -0.0369 | 0.152 | 0.594 (inactive) | -0.994 | -0.921 | 0.267 (inactive) | 0.771 | 0.467 (inactive) | -0.0664 (inactive) | 0.101 (inactive) | -0.223 (inactive) | 1.7 (inactive) | -0.0548 (inactive) | 0.065 (inactive) | -0.484 | 0.1 |
| CN(C)CCCC[C@@H]1NC(=O)[C@H]2C[C@@H](C(=O)NCc3ccc(F)cc3)[C@@H](c3ccc(O)cc3)N2C1=O | 0.334 | 0.0359 | -0.372 | -0.0511 | -0.23 | 1.28 | -0.365 (inactive) | -0.152 | 0.195 | 0.377 (inactive) | 0.222 | -0.549 (inactive) | 0.766 (inactive) | -1.54 (inactive) | -0.832 (inactive) | -0.649 (inactive) | 0.11 (inactive) | 0.182 (inactive) | 0.382 | 0.207 |
| O=C1O[C@H](c2ccccc2)[C@H](c2ccccc2)N2[C@H]1[C@@H](C(=O)NC[C@H](O)c1ccccc1)[C@]1(C(=O)Nc3ccc(C#CCCO)cc31)[C@H]2c1ccccc1OCCO | -0.661 | 1.43 | -1.12 | -0.751 | -1.41 | -0.864 | 2.89 (inactive) | -0.72 | -0.341 | 1.86 (inactive) | 1.19 | 0.904 (inactive) | -1.12 (inactive) | -0.532 (inactive) | 0.517 (inactive) | 1.48 (inactive) | 0.439 (inactive) | -0.467 (inactive) | -0.591 | -0.209 |
| COC(=O)[C@@]1(Cc2ccccc2)[C@H]2c3cc(C(=O)N4CCCC4)n(Cc4ccc(C(F)(F)F)nc4)c3C[C@H]2CN1C(=O)c1ccccc1 | -0.567 | 1.88 | -0.499 | -0.331 | -1.59 | 1.5 | -0.657 (inactive) | -0.561 | -0.796 | 0.263 (inactive) | 0.0826 | 1.18 (inactive) | -0.335 (inactive) | -0.559 (inactive) | -0.374 (inactive) | 0.151 (inactive) | 0.018 (inactive) | -0.815 (inactive) | -0.578 | 0.0558 |
| CCOC(=O)C1=C[C@@H](C(C)(C)C)N(S(=O)(=O)c2ccc(C)cc2)[C@H]1c1ccccc1Cl | -0.917 | -1.16 | -1.81 | -0.991 | -1.2 | 3.95 | 0.147 (inactive) | -0.822 | -0.863 | 0.772 (inactive) | -0.421 | 1.51 (inactive) | -0.763 (inactive) | 0.0477 (inactive) | 0.188 (inactive) | 1.73 (inactive) | -0.544 (inactive) | -0.468 (inactive) | -1.74 | 0.227 |
| CCCCN1CC=CC23O[C@@H]4/C=C\CCC(C)OC(=O)C4[C@H]2C(=O)N(C(C)CO)[C@@H]3C1=O (stereo not given in full) | -0.425 | -0.708 | 0.201 | 0.646 | -0.474 | -0.318 | -0.382 (inactive) | -0.726 | -1.13 | -0.016 (inactive) | 0.0172 | -0.0298 (inactive) | -0.289 (inactive) | -0.216 (inactive) | 0.301 (inactive) | 0.549 (inactive) | 0.659 (inactive) | 0.606 (inactive) | -0.175 | 0.0785 |
| COc1cc2c(cc1O)C(C1CC1)N(Cc1ccc([N+](=O)[O-])o1)CC2 (stereo not given) | -0.37 | 0.393 | -0.181 | -0.201 | 0.741 | -1.57 | -0.0836 (inactive) | -0.748 | 0.0309 | 0.533 (inactive) | -0.145 | -1.49 (inactive) | -0.0144 (inactive) | -4.24 (inactive) | 0.0898 (inactive) | -0.346 (inactive) | -0.698 (inactive) | -0.821 (inactive) | 0.211 | 0.234 |
| C[C@H]1NC(=O)C([C@@H](C)OCc2ccccc2)NC(=O)[C@@]23C(=O)N[C@@H](Cc4ccccc4)C2[C@H](C)[C@@]2(C)O[C@H]2C3/C=C/C/C=C\CNC1=O (stereo not given in full) | 0.462 | 1.44 | 0.14 | -0.0497 | -0.23 | 0.817 | 0.346 (inactive) | 0.0911 | 0.607 | -0.214 (inactive) | -0.588 | 0.481 (inactive) | 0.178 (inactive) | 0.369 (inactive) | 0.13 (inactive) | 0.787 (inactive) | 0.979 (inactive) | 0.545 (inactive) | 0.472 | -0.381 |
